Source: PubChem BioAssay (NCI)
This is part of a sample that, as a whole, favours compounds with a hit. Of some 83,000 tested, about 20% had one in any assay.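 Compound tested at a single concentration for 48 hours in 96-well plates; a percent growth value below 10 was scored as active.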 A number with no mark means an inactive call. Calls of active or inactive are those of the source.

How the values were obtained:
Assay in all cases: NCI-60 one-dose screen, 48 h (100 = growth as untreated, 0 = no growth, -100 = all killed)
Conditions in all cases: 10 µM unless noted
SK-MEL-2 melanoma = tested on: SK-MEL-2 melanoma
EKVX NSCLC = tested on: EKVX NSCLC
SN12C renal = tested on: SN12C renal
UO-31 renal = tested on: UO-31 renal
TK-10 renal = tested on: TK-10 renal
ACHN renal = tested on: ACHN renal
CAKI-1 renal = tested on: CAKI-1 renal
A498 renal = tested on: A498 renal
CCRF-CEM leukemia = tested on: CCRF-CEM leukemia
MOLT-4 leukemia = tested on: MOLT-4 leukemia

SMILES | growth (SK-MEL-2 melanoma) | growth (EKVX NSCLC) | growth (SN12C renal) | growth (UO-31 renal) | growth (TK-10 renal) | growth (ACHN renal) | growth (CAKI-1 renal) | growth (A498 renal) | growth (CCRF-CEM leukemia) | growth (MOLT-4 leukemia)
CCn1cc(CNc2ccc(C(=O)Nc3cc4cc(OC)c(OC)cc4c(C)n3)cc2)cn1 | 38.7% | 60.5% | 79.3% | 19.8% | 52.7% | 60.8% | 69% | 73.8% | 17.5% | 35.2%
CN(C)c1ccc(-c2nc(-c3ccccc3)c(-c3ccccc3)[nH]2)cc1 | 83.9% | 61.1% | 92.9% | 84.8% | 99.6% | 94% | 84.6% | 82.4% | 90% | 83.4%
COc1cnc2c(c1)C(=O)c1c-2n(CCCCl)c(=O)c2ccncc12 | 102% | 79.1% | 70.4% | – | 87.3% | 37.3% | 35.7% | 73.2% | 34.6% | 26.2%
CCN(CC)c1ccc(CNc2cc(C)nc3ccccc23)cc1 | 84.2% | 42.6% | 75.4% | – | 67% | 64.6% | 53.2% | 52.5% | 70% | 86.4%
Cc1ccc2c(-c3nnc(N)s3)cc(=O)oc2c1C | 110% | 97.3% | 99.8% | – | 102% | 103% | 94.1% | 85.1% | 39.2% | 102%
CC1CCN(C(=S)SCC(=O)NC(=O)c2ccccc2)CC1 | 102% | 102% | 109% | – | 99.8% | 112% | 102% | 99.6% | 106% | 93.6%
COc1cc2c(c(OC)c1OC)C(=O)CC(c1cccc(NC(=O)c3ccc(C#N)cc3)c1)O2 (stereo not given) | 69% | 83.8% | 83% | 62.8% | 89.4% | 81.2% | 77.1% | 82.2% | 25.3% | 27%
COc1ccc(C2CC(c3cc(OC)c(OC)c(OC)c3)=NO2)cc1OCCCCOc1cc2c(cc1OC)C(=O)N1CCC[C@H]1C=N2 (stereo not given in full) | -35.2% (active) | 16.8% | 32.2% | – | -13.6% (active) | 0.735% (active) | 11.1% | -67.3% (active) | 69.3% | 7.66% (active)
CCOC(=O)C#Cc1c(C(=O)OCC)nnn1Cc1ccc(C(F)(F)F)cc1 | 97.1% | 93.6% | 57.7% | – | 8.7% (active) | -25.4% (active) | 0.164% (active) | 104% | 8.84% (active) | 25.1%
COC(=O)c1c2c(c(C)[n+]([O-])c1C)C(=O)C(NCc1ccc(OC)cc1)=CC2=O | 62.3% | 55% | 0.985% (active) | – | 102% | 40.1% | 48.5% | 113% | 20.7% | 0.904% (active)
S=c1[nH]c(=S)c2c(-c3ccccc3)c(-c3ccccc3)oc2[nH]1 | 99.6% | 103% | 95.3% | – | 124% | 106% | 101% | 70.9% | 114% | 101%
Cc1ccc2nc(NC(=O)CSc3nc(-c4ccccc4)c(C#N)c4nnnn34)sc2c1 | 109% | 106% | 111% | – | 141% | 106% | 94.6% | 109% | 106% | 99.4%
CC1=C2[C@@H](CC1)[C@]1(C)O[C@@](c3ccccc3)(C[C@H]1OC(=O)CO)[C@H]2OC(=O)/C=C/c1ccccc1 | 91.9% | 83.4% | 41.4% | – | 111% | 2.46% (active) | 72.2% | -78.1% (active) | 77.5% | 70.8%
COc1cc(NC(=O)c2cncnc2Nc2ccc3c(ccn3Cc3ccccn3)c2)cc(OC)c1 | 45% | 68.4% | 56.2% | – | 73.3% | 66.5% | 44.2% | -12.5% (active) | 22.3% | 24.9%
O=C(/C=C/c1cccc(Cl)c1Cl)Nc1ncc(Cc2ccccc2Cl)s1 | 44.7% | 55.7% | 56.9% | – | 84.2% | 46.4% | 48% | 39.6% | 21.5% | 50.6%
C=C1C(=O)O[C@H]2[C@H]1CC/C(COC(=O)/C=C\C(=O)NCc1ccc(Cn3c(=O)sn(CCCl)c3=O)cc1)=C\CC[C@@]1(C)O[C@@H]21 | 85.8% | 86.2% | 89.9% | – | 60.9% | 44.2% | 47.9% | 132% | 7.92% (active) | 35.1%
N=C(N)c1ccc(-c2ccc(-c3ccccc3)s2)cc1 | 105% | 84.6% | 70.3% | – | 108% | 68.3% | 14.5% | 89.1% | 21% | -3.58% (active)
COc1cc(-c2nc3cc(Cl)c(Cl)cc3[nH]2)ccc1OCC(=O)N=Nc1c(O)[nH]c2ccc(Cl)cc12 | -27.3% (active) | 45.7% | 0.477% (active) | – | 36.5% | 29.2% | 15.2% | 20.1% | -31.3% (active) | -27.8% (active)
NC1(CO)COC(c2ccccc2)OC1 (stereo not given) | 102% | 118% | 104% | – | 96.5% | 96.3% | 103% | 107% | 99.4% | –
CC/C=C\C[C@H](O)C/C=C1/C(=O)C=C[C@@H]1C/C=C\CCCC(=O)O | 62.2% | 105% | 46.2% | – | 103% | 84.5% | 83.9% | 90.9% | 4.11% (active) | 5.7% (active)
C=C1C(=O)O[C@H]2[C@H]1CC/C(COC(=O)c1cc3cc(Cl)ccc3[nH]1)=C\CC[C@@]1(C)O[C@@H]21 | -84.2% (active) | -83% (active) | -61.2% (active) | – | -99.3% (active) | -89.2% (active) | -89.8% (active) | -11.9% (active) | -24.8% (active) | -21% (active)
NC(N)=NS(=O)(=O)c1ccc(NC2=C(I)C(=O)c3ncccc3C2=O)cc1 | 106% | 105% | 101% | – | 118% | 93.2% | 90.4% | 97.2% | 107% | 103%
COc1ccccc1N(C(C)=O)C1=C(Cl)C(=O)c2ccccc2C1=O | -38.2% (active) | 10.1% | 16% | – | -6.2% (active) | -29.5% (active) | 10.6% | 36.2% | -16.9% (active) | 10.9%
[2H]C([2H])([2H])Oc1ccc(F)cc1/C=C/C(=O)/C=C(/C=C/c1cc(F)ccc1OC([2H])([2H])[2H])OB(F)F | 94.2% | 99.7% | 67.4% | 53.9% | 96.9% | 54.5% | 74.1% | 111% | 1.24% (active) | 4.82% (active)
Oc1c(CN2CCCC2)cc(CSCc2ccccc2)c2cccnc12 | 11.3% | 37% | 17.6% | -18% (active) | 22.4% | 5.28% (active) | 7.37% (active) | 9.44% (active) | -14.9% (active) | -14.4% (active)
Cc1ccc(C(=O)c2ccc(CC(=O)NN3C(=O)c4ccccc4C3=O)n2C)cc1 | 102% | 100% | 92.8% | – | 111% | 96.3% | 87.4% | 104% | 110% | 100%
O=C(N=Nc1c(O)[nH]c2ccccc12)Nc1ccc(F)cc1 | 102% | 94.3% | 94.6% | – | 113% | 92.8% | 81.5% | 102% | 95.4% | 92.5%
CCN(CC)c1ccc(/C=N/NC(=O)Cc2ccc(Nc3ccnc(C(F)(F)F)c3)cc2)c(O)c1 | 56.1% | 10.5% | 40.3% | – | 35.4% | 19.4% | -20.8% (active) | 22% | 9.9% (active) | –
